Source: PubChem (SRMLSC)
Rows were chosen to be rich in hits. Some 6.3% of all compounds tested hit in one or more screens of this group.
Spn PMK inh: blocks S. pneumoniae phosphomevalonate kinase | purified PMK, PK/LDH-coupled NADH absorbance 340 nm | inhibition, % at 10 µM | 65,000 compounds, 0.49% hits;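 active = top-ranked compounds by inhibition in the single 10 µM screen, taking a fixed number of the strongest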;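 also: 0% = full reaction with DMSO carrier and 100% = background rate without enzyme reaction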
Spn MK inh: S. pneumoniae mevalonate kinase inhibition. purified MK, PK/LDH-coupled NADH absorbance 340 nm. inhibition, % at 10 µM. 65,000 compounds, 0.48% hits;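 active = ranked among the strongest by inhibition in the single 10 µM screen, a fixed top-ranked set picked for dose follow-up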
NADH coupling: blocks coupling enzymes of NAD/NADH assays; 65,000 compounds, 0.02% hits; IC50, µM (highest dose often 10 µM), without a hit: at the top dose inhibition; AID 774; coupled PK/LDH NADH assays, four targets;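 active = single-dose screening hits from any of four coupled enzyme assays that gave an IC50 when retested across doses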;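 also: the DPM-DC format reads NADH fluorescence rather than 340 nm absorbance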
A340 absorber: compound absorbs light at 340 nm; compound absorbance at 340 nm, fold over control; fold change at 10 µM; 65,000 tested, under 10 active; AID 708;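 active = at 10 µM dose, initial 340 nm absorbance at least 2 fold that of control wells; inactive = change under 2 fold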;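 also: initial absorbance extrapolated from kinetic A340 decline of NADH oxidation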
Spn DPM-DC inh: blocks S. pneumoniae diphosphomevalonate decarboxylase. purified DPM-DC, PK/LDH coupled NADH fluorescence. calls only at 10 µM. 65,000 compounds, 0.49% hits. AID 556;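 active = the 320 compounds with the highest percent inhibition in the single-dose primary screen, excluding strongly autofluorescent ones, cut at about 32% in these data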;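 also: kinetic rate of NADH fluorescence loss reporting ADP formed by the decarboxylase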
Autofluor 339: intrinsic fluorescence of library compounds, ex339/em460 – biochemical, MLSMR library, data from DPM-DC assay, artefact control, profiling panel | compound autofluorescence, ex339/em460 nm, NADH buffer; active compounds read high; 1 = no-compound wells, NADH background | fluorescence fold increase at 10 µM | 65,000 compounds, 5.5% hits;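 active = at 10 µM, mean starting fluorescence two-fold or more over control wells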;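 also: signal is the first read of a kinetic run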
Numbers without * were called inactive; i = inactive; . = no result shown; + = active, no number.

SMILES	Spn PMK inh	Spn MK inh	NADH coupling	A340 absorber	Spn DPM-DC inh	Autofluor 339
CC(C)(C)c1ccc(-c2nc(C#N)c(NCc3ccncc3)o2)cc1	11	15	12%	1	i	1.8
Cn1c(Cc2ccc3c(c2)OCO3)nnc1SCC(=O)N1CCc2ccccc2C1	20	4	8%	0.98	i	1
NC(=O)c1ccsc1NC(=O)c1nc(-c2ccccc2)n(-c2ccccc2)n1	11	4	17%	1	+	1.5
COc1cc2c(cc1OC)C(c1cc3cc(OC)c(OC)cc3[nH]c1=O)N(C(=O)C1CC1)CC2 (configuration not stated)	19	0	11%	1.1	i	2.6*
CSC1=NC(NCCCO)c2c(sc3c2CC(C)(C)OC3)N1 (configuration not stated)	7	8	10%	1	i	2.9*
COC(=O)c1ccc(Cn2nnc3c(sc4nc(N5CCOCC5)c5c(c43)CCCC5)c2=O)o1	6	7	4%	1	i	1.1
O=c1c2ccccc2cnn1-c1nc2ccccc2s1	13	0	3%	0.99	.	3*
COCCn1c(-c2ccco2)nc2nc3ccccc3nc21	7	7	4%	1	.	3*
COC(=O)c1c(NC(=O)c2ccoc2C)sc2c1CCC2	4	5	14%	1.1	+	2.4*
O=C(c1c[nH]c2ccc(S(=O)(=O)N3CCOCC3)cc2c1=O)N1CCCC1	1	4	3%	1.1	.	4.2*
COCCN(CCOC)C(=O)c1c[nH]c2ccc(S(=O)(=O)N(C)c3ccc(F)cc3)cc2c1=O	18	1	10%	1	i	2.3*
COc1ccc(C(=O)N[C@H]2COC(C)(C)O[C@H]2c2ccccc2)cc1	1	0	0%	1	i	1.1
COc1ccc2oc(=O)c(NC(=O)C3CCCCC3)cc2c1	14	1	8%	1.1	.	4.2*
O=C(CSc1nnc(-c2ccc(Cl)s2)o1)N1CCOCC1	5	3	3%	1	i	1.2
Cc1cccn2c(=O)c3cc(C(=O)NCC4CCCO4)n(C)c3nc12 (configuration not stated)	11	7	9%	1.1	.	5*
C[C@H](NC(=O)Nc1ccc2c(c1)OCCO2)C(=O)O	12	5	6%	1.1	i	1.1
O=C(c1ccc(Cn2c(=O)[nH]c3ccccc3c2=O)cc1)N1CCN(c2ccc(F)cc2)CC1	9	5	5%	1	i	1.2
CC(C)c1cc(N2CCN(C(=O)c3ccco3)CC2)n2c(nc3ccccc32)c1C#N	13	5	9%	1.1	.	2.1*
Cc1cccc(C)c1NC(=O)c1ccc(-n2cnnn2)cc1	18	0	6%	1	i	1
COc1ccc(CCNC(=O)c2cc3c(=O)n4cccc(C)c4nc3n(Cc3ccncc3)c2=N)cc1	10	3	4%	1	i	1.6
CCCCc1cc(=O)oc2cc(OCC(=O)N(CC)CC)c(Cl)cc12	16	8	5%	1	i	1.5
O=C(CCNS(=O)(=O)c1cccc2nonc12)NCc1cccs1	0	11	4%	1.1	i	1.1
CCOC(=O)N1CCN(C(=O)Nc2ccc(Cl)cc2Cl)CC1	1	8	6%	1	i	1.1
Cn1c(C(=O)N2COCC2(C)C)cc2c(=O)n3ccccc3nc21	10	8	9%	1.1	.	5*
CC(=O)N1CCc2cc(S(=O)(=O)NC3CCCc4ccccc43)ccc21 (configuration not stated)	27*	0	9%	1.1	i	1.1
SMILES	Spn PMK inh	Spn MK inh	NADH coupling	A340 absorber	Spn DPM-DC inh	Autofluor 339
CCC(C)NC(=O)C1CCN(c2nc(C)cc(C)n2)CC1 (configuration not stated)	19	0	8%	0.99	i	1.4
CCOC(=O)CCc1c(C)c2ccc(OCc3nn[nH]n3)cc2oc1=O	11	0	6%	1.1	.	3.8*
COC(=O)c1c(NC(=O)c2nc3ncccn3n2)sc(C(=O)N(C)C)c1C	16	9	9%	1.1	i	1.1
COc1ccc(N2CCN(c3ccc(N)cc3C#N)CC2)cc1	15	3	6%	1	i	1.5
N#Cc1nc(-c2ccc(OCc3ccc(Cl)cc3)cc2)oc1NCCCn1ccnc1	4	1	2%	1.1	i	1.6
COC1=C(OC)c2ccccc2C(C(=O)O)N/C1=C(/C)Nc1ccncc1 (configuration not stated)	0	2	1%	1	i	1.1
COc1ccc(-c2c(C)oc3c(CN4CCN(C)CC4)c(O)ccc3c2=O)cc1	0	3	2%	1.1	.	2.2*
Cc1ccc(-c2ccc(CCC(=O)O)n2NC(=O)c2ccco2)cc1	12	10	7%	1	i	1.1
Cc1csc(CCc2nc(C)cs2)n1	8	2	3%	1	i	1.1
Cn1c(C(=O)NCCCN2CCCC2=O)cc2c(=O)n3ccccc3nc21	12	9	11%	1.1	.	4.9*
Cn1cc(CC(=O)N2CCN(c3ccc(Cl)cc3)CC2)c2ccccc21	11	10	7%	1.1	i	1.1
COc1ccc(CCN(Cc2cc3cc(C)ccc3[nH]c2=O)C(=O)N2CCCC2)cc1OC	6	5	4%	1	i	1.2
CC(C)NC(=O)C1CC(=O)N(c2ccc(F)c(Cl)c2)C1 (configuration not stated)	0	0	0%	1	i	1.1
Cc1ccc(-n2nc(C(=O)NCc3ccco3)c3c4ccccc4n(C)c3c2=O)cc1	5	0	2%	1	i	2.2*
CC(NC(=O)Nc1nnc(C(F)(F)F)s1)(C(F)(F)F)C(F)(F)F	0	4	1%	1	i	1.1
COc1ccc2[nH]c(=O)c3c(c2c1)OC(C)(C)C=C3	13	1	14%	1.1	i	2.5*
COc1ccc2[nH]c(=O)c(CN(C(=O)c3ccccn3)c3ccccc3)cc2c1	10	13	12%	1.1	.	3.4*
CN1CCN(Cc2c(O)c(Cl)cc3c(-c4ccccc4)cc(=O)oc23)CC1	0	10	6%	1.1	i	1.6
COc1cc2c(cc1NC(=O)CN(C)Cc1nc3ccccc3c(=O)[nH]1)oc1ccccc12	13	2	5%	1.1	i	1.1
O=C(O)CCCCCNC(=O)CCn1cnc2ccccc2c1=O	2	2	1%	1	i	1.1
O=C(O)c1cc2c(s1)-c1ccccc1OC2	3	9	6%	1.2	.	2.2*
CCc1nc(N)c(C#N)c(-c2ccccc2OC)c1C	15	5	10%	1.1	i	2.3*
